Assay outcomes from PubChem.
ST2 IL33 inh: blocks human ST2 binding to IL-33; AID 1259354; Q01638; inhibition, % for hits at 17 µM; actives 2.3% (n = 78,000); AlphaLISA ST2-Fc/biotin-IL-33 interaction, 1 h; in the data active = inhibition above about 30%
Target sequence (Q01638 whole entry, looked up): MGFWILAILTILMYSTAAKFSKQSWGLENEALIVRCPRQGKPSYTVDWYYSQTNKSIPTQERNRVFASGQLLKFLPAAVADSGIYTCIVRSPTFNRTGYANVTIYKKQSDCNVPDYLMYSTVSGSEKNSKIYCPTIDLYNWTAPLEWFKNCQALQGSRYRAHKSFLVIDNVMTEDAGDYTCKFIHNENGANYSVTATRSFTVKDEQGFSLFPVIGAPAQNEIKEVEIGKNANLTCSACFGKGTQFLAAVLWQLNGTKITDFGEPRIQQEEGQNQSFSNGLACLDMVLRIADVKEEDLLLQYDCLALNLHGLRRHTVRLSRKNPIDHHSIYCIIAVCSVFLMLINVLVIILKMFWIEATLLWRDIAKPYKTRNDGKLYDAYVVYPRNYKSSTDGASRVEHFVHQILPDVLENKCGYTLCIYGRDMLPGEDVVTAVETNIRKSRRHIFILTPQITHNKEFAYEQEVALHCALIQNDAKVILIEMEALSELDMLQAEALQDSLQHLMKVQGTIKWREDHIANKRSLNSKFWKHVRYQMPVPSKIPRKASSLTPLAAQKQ
Large screens that a line does not name were inactive. The entries come from a sample that favours hits as a whole.

O=C1NN(c2ccc(F)cc2)C(=O)/C1=C\c1cccn1-c1ccc([N+](=O)[O-])cc1	ST2 IL33 inh 31.0%
c1cncc(Cn2ccnc2-c2ccncc2)c1	none
COc1ccc(/C=C2\N=C(c3ccccc3C)OC2=O)cc1	none
O=C(Nc1ccc(N2CCOCC2)cc1)c1cccc([N+](=O)[O-])c1	ST2 IL33 inh 30.0%
Cc1cccc(=O)n1CCC(=O)N1CCC2(CC1)c1ccccc1[C@@H](N)[C@@H]2O	none
O=C(O)c1cn(-c2cccc(C(F)(F)F)c2)c(=O)c2ccccc12	none
CCN(CC)Cc1cnc2c(C(=O)NC3Cc4ccccc4C3)cnn2c1	none
CCc1ccc(N2C(=O)Nc3ccc(Br)cc3C2(O)C(=O)NC(C)C)cc1 (configuration not stated)	none
Cc1cccn2c(=O)c3cc(C(=O)NCC4CCCO4)c(=N)n(CCCn4ccnc4)c3nc12 (configuration not stated)	none
CCOc1ccc(NC2=CC(=NS(=O)(=O)c3ccc(OC)cc3)c3ccccc3C2=O)cc1	ST2 IL33 inh 94%
COc1ccc(N=Cc2c(O)c([N+](=O)[O-])cc3oc4c(c23)CCCC4)cc1	none
COc1ccc2cc3cc(C(=O)NCc4ccc(C)cc4)sc3nc2c1	ST2 IL33 inh 31%
CCOC(=O)N1CCN(Cc2ccc3c(c2)CN(C(=O)c2ccc(F)c(Cl)c2)CCO3)CC1	none
Cc1cc(Br)c2c(c1)=C(c1sc(Nc3ccccc3Cl)nc1O)C(=O)N=2	none
CC(C)=CCC/C(C)=C/CC/C(C)=C/Cc1c(O)cc(C)c(C=O)c1O	none
CCc1ccccc1NC(=O)c1ccccc1[N+](=O)[O-]	none
CN(CC1CCN(CCc2ccc(F)cc2)CC1)C(=O)c1csc2c1CCCC2	none
COc1ccc(Cc2n[nH]c(=O)c3ccccc23)cc1OC	none
Cc1sc2ncn(CC(=O)NC(C)C)c(=O)c2c1S(=O)(=O)N1CC(C)CC(C)C1 (configuration not stated)	none
COc1ccc([N+](=O)[O-])cc1NC(=O)COc1ccc(C)cc1Br	none
CC1CN(CCOc2ccccc2)CC(C)O1 (configuration not stated)	none
c1ccc(Sc2ncnc3nc[nH]c23)nc1	none
Cc1ccc(C(=O)N2CCc3ccccc32)o1	none
C=C(C)Cn1c(CNC(=O)C(C)(C)C)nc2ccccc21	none
CC1(C)Cc2c(C#N)c(N3CCCC3)nc(-c3ccccc3)c2CO1	none
CC(Cn1ccnc1-c1ccc(-c2ccn[nH]2)o1)Oc1cccnc1 (configuration not stated)	none
CCn1cnc2cc(NCc3ccc(C)cc3)ccc21	none
CCOc1ccc(NC(=O)C2CC(=O)N(C3CCCCC3)C2)cc1 (configuration not stated)	none
O=C(Nc1c2c(nn1-c1cccc(Cl)c1)CS(=O)C2)c1c(F)cccc1F (configuration not stated)	none
COc1ccc(CON2C(=O)c3ccccc3C2=O)cc1	none
CC(C)n1c(Oc2ccccc2Cl)nc2c1c(=O)n(C)c(=O)n2C	none
Oc1c(Cl)cc(Br)cc1C=Nc1ccccc1	none
Cc1ccc(N2CN=C3SCC(=O)N3C2)cc1Cl	none
Cc1cc(C)c(C)c(OCC(=O)Nc2ncn[nH]2)c1	none
CCCC(=O)N1c2ccccc2-c2nnc(SC)nc2OC1c1ccco1 (configuration not stated)	none
Cc1nc(-c2ccccc2)c(C(=O)N2CCC(O)(CN(C)C)C2)s1 (configuration not stated)	none
Nc1ccc(C(=O)Nc2ccc(-c3nc4ccc(NC(=O)c5ccc(N)cc5)cc4[nH]3)cc2)cc1	ST2 IL33 inh 30.0%
Cc1c(C2c3ccccc3Oc3ccccc32)c(=O)n(-c2ccccc2)n1C	none
COc1ccccc1Cc1noc(COc2cccc(C)c2C)n1	none
CCCCC1(C)OC(=O)C(=Cc2ccc(N(CC)CC)cc2)C(=O)O1 (configuration not stated)	ST2 IL33 inh 33.0%
Cc1nc2c(C(=O)NC3CCCCC3)c[nH]n2c(=O)c1Cc1ccc(F)cc1Cl	none
CC1NC(=O)NC1CCCCC(=O)O (configuration not stated)	ST2 IL33 inh 46%
O=C(O)C[C@@H]1CCN(C(=O)Cc2cccs2)C[C@@H]1CCN1CCOCC1	ST2 IL33 inh 54%
O=C(c1ccc2c(c1)C1C=CCC1C(c1cccc([N+](=O)[O-])c1)N2)N1CCCCC1 (configuration not stated)	ST2 IL33 inh 38.0%
O=C(Nc1ccc(Br)cc1)c1cccc(S(=O)(=O)Nc2ccccn2)c1	ST2 IL33 inh 42%
CC(C)=C(NC(=O)c1ccccc1)C(=O)Nc1cccc(Br)c1	none
COc1cc(-c2ccc(C(C)NC(C)=O)cc2)cc(OC)c1OC (configuration not stated)	none
OCCC1CN(c2nc(-c3ccncc3)nc3c2CCNCC3)CCO1 (configuration not stated)	none
COc1cccc(-n2c(O)c(C=Nc3ccc(Cl)cc3)c3ccccc3c2=O)c1	none
O=C(C1CCN(S(=O)(=O)c2cccnc2)CC1)N1CCN(c2ccc(F)cc2)CC1	none
